From PubChem BioAssay AID1645857 (Buhrlage Lab, Dana-Farber Cancer Institute and Novartis …, 2021)
About 1,400 (3%) of roughly 47,000 compounds were called active. No stated cut-off is given here; in the data, active means inhibition above about 30%; inactive means the rest. Only a selection was taken, and actives are over-represented in it overall.

The molecules below were run against Ubiquitin carboxyl-terminal hydrolase 28 (Homo sapiens) (UniProt Q96RU2) (assay: blocks human USP28 ubiquitin-rhodamine cleavage (AID 1645857)). Conditions: purified USP28, Ub-rhodamine cleavage fluorescence, 30 min; at 25 µM; active compounds read high.
Sequence of Ubiquitin carboxyl-terminal hydrolase 28 (Homo sapiens) (Q96RU2 whole entry, looked up): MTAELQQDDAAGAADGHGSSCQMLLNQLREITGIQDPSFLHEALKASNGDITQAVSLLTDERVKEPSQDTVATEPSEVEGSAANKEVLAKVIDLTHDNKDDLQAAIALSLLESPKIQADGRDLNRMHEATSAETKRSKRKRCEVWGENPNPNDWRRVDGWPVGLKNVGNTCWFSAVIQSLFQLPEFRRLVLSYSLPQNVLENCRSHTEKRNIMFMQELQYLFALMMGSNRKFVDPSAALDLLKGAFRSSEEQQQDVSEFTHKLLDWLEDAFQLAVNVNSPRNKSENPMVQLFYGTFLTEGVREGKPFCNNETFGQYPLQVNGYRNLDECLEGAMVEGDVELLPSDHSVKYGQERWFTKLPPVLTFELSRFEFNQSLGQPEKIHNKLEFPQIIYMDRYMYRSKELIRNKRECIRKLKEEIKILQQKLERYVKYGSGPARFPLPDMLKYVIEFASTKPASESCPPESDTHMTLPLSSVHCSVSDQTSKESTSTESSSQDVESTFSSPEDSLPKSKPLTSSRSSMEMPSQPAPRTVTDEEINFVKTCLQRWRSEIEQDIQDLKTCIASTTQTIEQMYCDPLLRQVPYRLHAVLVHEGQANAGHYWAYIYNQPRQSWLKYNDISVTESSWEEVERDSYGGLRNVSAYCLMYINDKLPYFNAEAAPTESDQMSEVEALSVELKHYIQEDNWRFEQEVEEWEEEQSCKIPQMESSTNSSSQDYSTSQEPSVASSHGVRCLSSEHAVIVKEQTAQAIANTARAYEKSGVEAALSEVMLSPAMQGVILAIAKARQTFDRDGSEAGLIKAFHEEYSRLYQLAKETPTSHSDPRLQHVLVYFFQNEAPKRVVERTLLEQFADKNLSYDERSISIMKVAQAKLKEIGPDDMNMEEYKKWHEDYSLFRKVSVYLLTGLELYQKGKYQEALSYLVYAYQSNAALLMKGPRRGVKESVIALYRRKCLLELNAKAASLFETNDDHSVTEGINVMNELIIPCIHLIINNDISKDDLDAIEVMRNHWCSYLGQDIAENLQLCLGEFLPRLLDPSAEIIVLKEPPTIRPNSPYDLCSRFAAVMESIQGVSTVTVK

| Compound | inhibition |
| --- | --- |
| O=C(c1ccccn1)N1CCn2nc(-c3ccc4ccccc4c3)cc2C1 | 1.7% (inactive) |
| CC(C)CN1[C@H]2CCN(C(=O)c3cnccn3)CC[C@@H]2Oc2ccccc2S1(=O)=O | -3.97% (inactive) |
| CCOc1cccc(C(=O)N2CCC(c3nc4ccccc4o3)CC2)c1 | -7.65% (inactive) |
| CCCCc1nc2sc3c(SCC(=O)NCc4ccccc4)ncnc3c2c2c1CCC2 | 54.5% (active) |
| COc1cccc(N2C(=O)c3cccnc3C2Nc2ccc(C)c(C)c2)c1 (stereo not given) | -14.4% (inactive) |
| O=C(Nc1cccc(S(=O)(=O)N2CCCCCC2)c1)c1ccc(N2CCOCC2)c([N+](=O)[O-])c1 | 35.6% (active) |
| CCc1nc(SCC(=O)Nc2cccc3ccccc23)c2oc3ccccc3c2n1 | 2.85% (inactive) |
| COc1ccc(CCNC(=O)CCCn2c(=O)c3ccccc3n(CC(=O)OCc3ccccc3)c2=O)cc1OC | 26.2% (inactive) |
| CN(C)c1cccc(NC(=O)N2CC[C@@H]3[C@H]2C(=O)N(C)[C@@H](Cc2ccccc2)C(=O)N3C)c1 | -0.0135% (inactive) |
| COc1cccc(C2C(C(=O)Nc3ccccc3C)=C(C)Nc3ncnn32)c1OCc1ccccc1 (stereo not given) | 2.46% (inactive) |
| CN1CC(=O)N(C2CCCNC2)Cc2c(NC3CCc4ccccc43)ncnc21 (stereo not given) | 90.6% (active) |
| COc1ccc(NC(=O)c2sc(N3CCOCC3)nc2-c2ccccc2)c(OC)c1 | 15.1% (inactive) |
| O=C(CSc1nnc(-c2ccc3c(c2)OCO3)n1-c1ccccc1)OCC(=O)c1ccccc1 | 14.9% (inactive) |
| Cc1cccc(C)c1NC(=O)c1nnn(-c2ccc3noc(-c4ccccc4)c3c2)c1C | 8.24% (inactive) |
| COc1ccc(C(=O)N2CCc3cc4ccccc4nc32)cc1OC | -5.16% (inactive) |
| CC(C)NC(=O)c1nc(Cn2c(C(F)F)nc3ccccc32)no1 | 5.94% (inactive) |
| COc1ccc(NC(=O)c2cc(=O)[nH]c3ccccc23)cc1S(=O)(=O)N1CCOCC1 | -0.445% (inactive) |
| COC(=O)c1ccc(C2Oc3ccccc3CN2c2ccccc2Cl)cc1 (stereo not given) | 34.3% (active) |
| Cc1ccc(Cn2c(C(=O)O)c(CNC(C)CCc3ccccc3)c3ccccc32)cc1 (stereo not given) | 32.3% (active) |
| Cc1cc(C)n2nc(C(=O)N(C)C(c3ccccc3)c3ccccc3)nc2n1 | 5.86% (inactive) |
| CC(=O)C[n+]1cc(-c2ccc(C)cc2)n2c1CCC2 | -0.406% (inactive) |
| Cc1cc(-c2nnc(SCC(=O)Nc3ccc(Br)c(C)c3)n2N)n[nH]1 | 38.4% (active) |
| Cc1[nH]c(C(=O)N2CCCC(C(=O)NCc3cccnc3)C2)c(C)c1C (stereo not given) | -6.57% (inactive) |

| Compound | inhibition |
| --- | --- |
| Cc1c(Cl)cccc1NC(=O)C[n+]1cc(-c2ccc(Cl)cc2)n2c1CCC2 | 10.7% (inactive) |
| Cc1ccc(C(=O)Nc2cccc3c2CCCC3)cc1C | 1.01% (inactive) |
| CC(C)Cc1nc2sc3c(NCc4ccco4)ncnc3c2c2c1CCC2 | 21.3% (inactive) |
| Cn1c(N2CCN(C(=O)c3cccc(Cl)c3)CC2)cc(=O)n(C)c1=O | -5.96% (inactive) |
| O=C(Cn1cnc2ccccc21)N1CCCc2ccccc21 | 15.3% (inactive) |
| Clc1ccc(C[n+]2cc(-c3ccc(Cl)cc3)n3c2CCC3)cc1 | 54.6% (active) |
| COC(=O)c1ccc(C(=O)NCC2(O)CCc3ccccc32)cc1 (stereo not given) | 6.5% (inactive) |
| Fc1ccc(CN=C2C(c3ccc4c(c3)OCCO4)=Nc3ncnn32)cc1 | 9.04% (inactive) |
| O=S(=O)(Nc1ccc(Cc2ccncc2)cc1)c1ccc2c(c1)OCCO2 | 9.83% (inactive) |
| CC1(C(=O)NC2CCCCCC2)Cn2c(nc3ccccc32)C(=O)N1CCc1ccccc1 (stereo not given) | -1.29% (inactive) |
| CC1CCc2c(sc3nc(CC#N)[nH]c(=O)c23)C1 (stereo not given) | -258% (inactive) |
| CC(C)NC(=O)CN1C(=O)CC(C)Sc2ccc(S(=O)(=O)N3CCCCC3)cc21 (stereo not given) | 13.7% (inactive) |
| CC1CCN(c2nc(F)c3c(c2F)S(=O)(=O)CCN3Cc2cccnc2)CC1 | -20.5% (inactive) |
| Cc1cccc(CNC(=O)C2CCN(c3cnc4nccnc4c3)CC2)c1 | -81.1% (inactive) |
| C=C1Nc2ccccc2C(=O)N1c1cccc(NC(=O)Cc2ccc(F)cc2)c1 | 2.69% (inactive) |
| Cc1ccc(C)c(CSC2=NCCN2C(=O)c2ccco2)c1 | 70.4% (active) |
| C=C(CCC(C(=O)O)[C@H]1[C@H](O)C[C@@]2(C)C3=C(CC[C@]12C)[C@@]1(C)CC[C@H](OC(C)=O)C(C)(C)[C@@H]1CC3)C(C)C (stereo not given in full) | 3.27% (inactive) |
| O=C(c1ccc(N2CCCC2)nn1)N1CCN(c2ccccn2)CC1 | 2.13% (inactive) |
| CN1CCCN(C(=O)C2CCCCC2)CC1 | -7.1% (inactive) |
| Brc1ccc2[nH]c3c(NCCCN4CCOCC4)ncnc3c2c1 | -18.8% (inactive) |
| CCc1ccc(NC(=O)CSc2nnc(-c3cnccn3)n2Cc2ccco2)cc1 | -5.3% (inactive) |
| CC1(C)CC(=O)C2=C(C1)Nc1ccccc1NC2c1ccccc1O (stereo not given) | 4.62% (inactive) |
